From PubChem BioAssay AID1347043 (National Center for Advancing Translational Sciences (NCATS), 2019)
In all, about 76,000 compounds went through this assay and about 1,900 (2.5%) were called active. Another 5% or so got no clear call; they are omitted. Calls come from the whole dose curve; as a rule, active = well fitted inhibition curve with a large enough effect; inconclusive = small, poorly fitted or top-dose-only effect; inactive = flat fitted curve, though single readings scatter. Only a selection was taken, and actives are over-represented in it overall.

Each molecule was assayed against Luciferin 4-monooxygenase (Photinus pyralis) (UniProt P08659) (assay: Firefly luciferase inhibition profiling of diverse chemical library using quantitative high-throughput screening). Conditions: purified P. pyralis luciferase, luminescence, biochemical; series mostly up to 115 µM; activity change, negative = inhibition: at the top concentration.
Luciferin 4-monooxygenase (Photinus pyralis), sequence (P08659 whole entry, looked up): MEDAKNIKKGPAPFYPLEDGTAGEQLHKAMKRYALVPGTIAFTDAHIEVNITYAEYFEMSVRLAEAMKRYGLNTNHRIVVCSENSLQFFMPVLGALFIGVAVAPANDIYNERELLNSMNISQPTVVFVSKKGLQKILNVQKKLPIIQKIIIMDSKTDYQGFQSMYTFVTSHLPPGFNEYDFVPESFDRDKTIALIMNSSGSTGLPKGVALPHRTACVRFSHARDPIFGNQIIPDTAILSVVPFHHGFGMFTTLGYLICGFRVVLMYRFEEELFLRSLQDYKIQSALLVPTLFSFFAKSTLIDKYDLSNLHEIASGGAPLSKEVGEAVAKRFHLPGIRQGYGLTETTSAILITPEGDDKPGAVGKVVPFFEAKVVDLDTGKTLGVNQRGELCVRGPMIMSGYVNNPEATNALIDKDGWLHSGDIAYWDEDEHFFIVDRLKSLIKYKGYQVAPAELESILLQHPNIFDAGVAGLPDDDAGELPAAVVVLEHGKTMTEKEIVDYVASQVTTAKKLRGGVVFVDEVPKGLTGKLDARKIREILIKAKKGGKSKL
Method in brief: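 Inhibitors were tested against purified firefly luciferase in a biochemical, low-substrate format (both substrates at 10uM) and luminescence measured with a CCD imager.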
% is set by controls: 0 for no effect and ±100 for the full control effect; potency is the fitted concentration of half-maximal effect.
Note: nearly all actives have a fitted effect of over 65% in size.

Activity change, negative = inhibition, inactive:
Cc1ccc(-c2ccc3nnc(CNC(=O)c4ccccn4)n3n2)cc1 0%, O=C1c2cnc(-c3ccc(Cl)cc3)nc2OCCN1Cc1ccccc1 -38% [at 172 µM], CN(Cc1ccccc1F)Cc1ccccc1F 2.39% [at 230 µM], O[C@H]1CC[C@@H](Cc2cc(-c3ccccc3)on2)O[C@@H]1CNCc1ccccc1 -0.0028% [at 172 µM], COCCn1c(CO)nnc1C1CC(NC(=O)c2sc(C)nc2C)C1 (centres undefined) -3.21%, CC(C)CC(=O)N1CCC(c2noc(-c3cnccn3)n2)C1 (centres undefined) 6.76%, CSCCNC(=O)c1coc(CN2CCN(C/C=C/c3ccccc3)CC2)n1 -2.08%, CC(=O)Nc1ccc(CN2CCCC3(CC(c4cccc(C(F)(F)F)c4)=NO3)C2)cc1 (centres undefined) 3.04%, CN(C)c1ccc(NC(=O)COc2ccc(-c3nnc4n3CCCC4)cc2)cc1 1.38%, CCOc1cccc(CNC(=O)c2ccc3c(c2)N(S(C)(=O)=O)CC3)c1 -22.4%, COc1cccc(-c2ccc(F)c(C(N)=O)c2)c1OC -15.8%, O=C(NCc1nnc2c(-c3nc(C4CC4)no3)cccn12)c1cccnc1 -0.5%, COc1cccc(-c2cc(C(=O)NCc3cc(C)on3)c3c(c2)N(C)CCO3)c1OC -9.08% [at 172 µM], CN1C(=O)C(CC(=O)N2CCC(C#N)CC2)(Cc2ccccc2)c2ccccc21 (centres undefined) -4.01%, Cc1ccsc1C(=O)NCC1Cn2cccc2C(=O)N1Cc1ccccc1 (centres undefined) -2.19%, CN(c1ccccc1)c1cc(=O)c2ccnc(Nc3cccc([S+](C)(=O)[O-])c3)c2o1 -11.7% [at 172 µM], N#Cc1ccc(CN2CCc3nc(C(=O)N4CCOCC4)oc3CC2)cc1 2.1% [at 172 µM], O=C(c1ccc2c(c1)OCO2)N1CCCC2(CN[S+](=O)([O-])c3ccccc3N2)C1 (centres undefined) -5.81%, COc1cc(Cl)ccc1C(=O)N1CCC[C@H]1c1nc(-c2ccccc2)no1 12.2%, Cc1ccc(CN2CCc3nc(C)nc(-c4ccc(O)cc4)c3C2)cc1 -1.5%, CC1(c2noc(C3CCOCC3)n2)CCN(Cc2ccc(OCC(N)=O)cc2)CC1 9.39%, CN(Cc1ccccc1)Cc1cc(CC2(NCc3ccc(OC(F)(F)F)cc3)COC2)no1 -4.86%, COCc1noc(-c2ccc(NCCN3CCNC3=O)nc2)n1 8.32%, COc1cccc(CC(=O)NCCc2noc(-c3cccnc3)n2)c1 -5.71%, O=C(NC1CCN(Cc2ccc(F)c(F)c2)CC1)c1ccc2nccn2c1 10.6%, O=C(c1ccncc1)N1CCC(c2cc(-c3ccc(F)cc3)n[nH]2)CC1 -7.89%, CCC1(N2CCN(C(=O)c3ccc(N(C)C)cc3)CC2)CCN(S(C)(=O)=O)C1 (centres undefined) -21.9%, CC(=O)N1CCC(Cc2ccc(C(=O)NC3CC3)cc2)CC1 4.35%, Cn1cccc1C(=O)NC1CCN(c2cc(-c3ccccc3)[nH]n2)CC1 -5.36%, O=C(c1cc(-c2ccccc2)n[nH]1)N1CC2CC(C1)[C@H]1CCCC(=O)N1C2 (some centres undefined) 0%, Cc1ccc([S+](=O)([O-])N2CCn3c(nn(-c4ccncc4)c3=O)C2)cc1 -6.68%, COc1cc(F)ccc1-c1ccnc2nc(C(C)C)nn12 -0.38%, COc1ccccc1-c1cn(C)c(=O)n2cc(COc3ccc(C(=O)O)cc3)nc12 1.32% [at 172 µM], CCN1c2cc(C(=O)NC3CCN(Cc4ccccc4)CC3)ccc2C(=O)N2CCCCC21 (centres undefined) 1.15%, CC(C)CNc1ccc2nnc(-c3ccccn3)n2n1 13.6% [at 230 µM], CC(C)CNC(=O)N1CCCC(c2noc(COc3ccccc3F)n2)C1 (centres undefined) -20.3%, O=C(c1ccccc1)N1CCCC(c2noc(COc3ccccc3)n2)C1 (centres undefined) -6.88%, C[C@H]1CN(C(=O)Nc2cc(F)cc(F)c2)C[C@@H]1c1nc(-c2ccncc2)no1 -17.8%, Cc1ccc(C(=O)N2CC(N(Cc3cccnc3)CC(C)C)C2)s1 -2.49%, Oc1ccc(-c2ccc(-c3nc(CCc4ccccc4)no3)cn2)cc1 -3.85%, CSc1ccc(CNC(=O)c2cc3c(N4CCCC4)nc(C)cn3n2)cc1 -11.2%, CCOc1ccccc1-c1noc(-c2nnn3c2COC(c2ccc(Cl)cc2)C3)n1 (centres undefined) -3.59%, CCCCc1nc2cc(C(=O)N3CCCC3c3cc(C(C)C)on3)ccc2o1 (centres undefined) 0%, O=[S+]([O-])(Nc1ccccc1)c1ccc2c(c1)OCCN(CC1CC1)C2 -6.01% [at 172 µM], Cc1ccc(CN2CC[C@@](C)(O)[C@H](N3CCCC3)C2)s1 15.5%, COc1ccc(CN2CCC3(CC2)CC(=O)c2ccc(Cl)cc2O3)cc1 -10.1%, CC(C)CCN1CCC2(CC1)C(=O)NCN2Cc1ccc(Cl)cc1 -1.9%, CC(C)NC(=O)N1CCC[C@@H](O)[C@H](NC(=O)c2ccc(OCC(N)=O)cc2)C1 0.824% [at 172 µM], CNC(=O)[C@@H]1CN(C(=O)Cc2c[nH]c3ccccc23)C[C@H]1COC -1.71%, O=C(Nc1cccc(Br)c1)C1CC(=O)N(c2n[nH]c3cccc(F)c23)C1 (centres undefined) -2.06%, COCCCN(CCC(=O)N1CCC(C)CC1)C(=O)c1cc(C)oc1C -5.89%, COc1ccc2[nH]c(C[C@@H]3C[C@@H](C(C)C)[C@H](CNC4CCN(C)CC4)C=C3C)nc2n1 -4.88% [at 172 µM], CCOc1cccc(CNC(=O)c2cc3n(n2)CC(c2ccc(Cl)cc2)OC3)c1 (centres undefined) -7.87%, COc1ccc(C2Cn3cnc(C(=O)N4CCC(C(=O)Nc5cc(C)cc(C)c5)CC4)c3CO2)cc1 (centres undefined) -24%, O=C(Nc1cccc(F)c1)c1cc2n(n1)CC(c1ccc(Cl)cc1)OC2 (centres undefined) -12.7%, CC(=O)N1CCC(C(=O)NCC2CCN(c3cc(-c4ccc(C)cc4)[nH]n3)CC2)CC1 -16.5%, COc1ccc(C2Cn3cnc(C(=O)N4CCC(C(=O)NC5CCCC5)CC4)c3CO2)cc1 (centres undefined) -18.2%, COc1ccc(C2Cn3nnc(C(=O)N4CCN(C(=O)c5cccc(Cl)c5)CC4)c3CO2)cc1 (centres undefined) -2.01%, CCC(CC)C(=O)N1CCC(N2CCCC(C(=O)NCc3ccccc3)C2)CC1 (centres undefined) 5.16%, COc1ccc(C2Cn3cnc(C(=O)N4CCC(C(=O)NCc5cccc(F)c5)CC4)c3CO2)cc1 (centres undefined) -5.68%, Cc1ccc(C(=O)N[C@H]2CO[C@H]3[C@@H]2OC[C@@H]3n2nnnc2Oc2ccc(-n3ccnc3)cc2)cc1 11.5%, O=C(Nc1ccccc1)N1CCC2(CC1)CC(Cc1ccccc1)=NO2 -3.26%, COc1cccc(CC(=O)N2CCCn3nc(C)c(-c4ccccc4OCc4ccccc4)c32)c1 0.241%, CC(C)Oc1ccc(CNC(=O)C2Cn3cccc3C(=O)N2Cc2cccnc2)cc1 (centres undefined) -0.877%, COc1ccccc1CN1CCN(C(=O)CCC[C@H]2NC[C@@H]3C[C@H]2CN(Cc2ccccc2)C3)CC1 -21%, CCCN1C(=O)Cc2cc(C(=O)NC3CC3)ccc21 -3.75%

Potency, active:
COc1ccc(-c2ncc3c(n2)OCCN(CC2CC2)C3=O)cc1 1.26 µM, Cc1cc(NC(=O)c2ccc3c(c2)N(C)C2CCCCCN2C3=O)ccc1F (centres undefined) 17.8 µM, CC(C)CCN1CCC2(CC1)CC(=O)c1ccc(Cl)cc1O2 44.7 µM, COc1ccc(C(=O)NCCC2CCN(C(=O)Nc3cc(F)ccc3F)CC2)cc1 25.1 µM, COc1ccc(Nc2nc(-c3cccc(OC)c3OC)no2)cc1 22.4 µM, Cc1ccc(C2Cn3nnc(C(=O)N4CCC(C(=O)Nc5ccc(Cl)cc5)CC4)c3CO2)cc1 (centres undefined) 15.8 µM, Cc1nn(-c2ccc(C(C)C)cc2)c(C)c1[C@@H]1C=C[C@@H](NC(=O)Nc2ccccc2)C1 3.55 µM, Cc1ccc(NC(=O)Nc2ccc(C)n(CC(=O)NCCN3CCCC3)c2=O)cc1 14.1 µM, Cc1ccc(-c2nc(C(=O)N3CCN(c4ccccn4)CC3)no2)cc1 14.1 µM, OC1(CN2CCCCC2)CCN(c2nc3ccccc3s2)C1 (centres undefined) 10 µM, COc1cccc(-c2nc3ccc(-c4ccc5c(c4)OCO5)cc3o2)c1OC 1.12 µM, CC#CC(=O)N1CCCC(C(=O)Nc2cccc(-c3cccc(C)c3)c2)C1 (centres undefined) 15.8 µM, CN1c2cc(C(=O)Nc3ccc(F)c(F)c3)ccc2C(=O)N2CCCCCC21 (centres undefined) 5.62 µM, CN1c2cc(C(=O)Nc3ccc(F)cc3)ccc2C(=O)N2CCCCC21 (centres undefined) 25.1 µM, O=C(c1ccc(-c2ccc(N3CCCCC3)nc2)cc1)N1CCOCC1 35.5 µM, CCCNc1cc(N2CCC(CCC(=O)Nc3ccc(C)cc3)CC2)ncn1 28.2 µM, O=C(NCc1ccc(F)c(Cl)c1)C1CCN(C(=O)c2ncn3c2COC(c2ccccc2)C3)CC1 (centres undefined) 11.2 µM, O=C(Nc1ccccc1)N1CCN2C(=O)N(Cc3ccc(F)cc3)C[C@H]2C1 50.1 µM
